# In the supplement of paper PMC7411640:
# Counter-ions that a name gives are not always drawn.
# System: MDA-MB-468
# Experiment: phospho-S6 immunofluorescence (DAPI-normalised), per-plate z-score; higher = higher phospho-S6 signal (less pathway suppression)
# Conditions: co-treatment: GDC0941 450 nM; 24 h
# Protocol: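 GPCR-targeted compound library (MedChemExpress HY-L006) tested on MDA-MB-468 PTEN-null TNBC cells in 384-well plates at 0.1, 1 or 10 uM, combined with vehicle, GDC0941 450 nM or lapatinib 1 uM, for 24 h. Phospho-S6 (S240/244) immunofluorescence normalised to DAPI and expressed as a per-plate z-score; values are the mean of biological triplicates.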
row,Compound,phospho-S6 immunofluorescence (z-score)
1,Cc1cc(OCCCS(C)(=O)=O)cc(C)c1-c1cccc(COc2ccc3c(c2)OC[C@H]3CC(=O)O)c1 (compound 10 µM),-1.06
2,Cc1noc(NS(=O)(=O)c2ccc(N)cc2)c1C [Sulfisoxazole] (compound 10 µM),1.15
3,O=c1ccccn1CC1(O)CCN(Cc2ccccc2)CC1 (compound 10 µM),0.52

# Same assay, conditions: co-treatment: lapatinib 1 uM; 24 h
row,Compound,phospho-S6 immunofluorescence (z-score)
1,CCN(CC)Cc1ccc(C(=O)N(CCc2ccccc2OC)[C@@H]2CCNC2)cc1 (compound 10 µM),0.1
2,CC(C)C[C@H](NC(=O)CNC(=O)[C@H](Cc1ccc(O)cc1)NC(=O)[C@H](CO)NC(=O)[C@H](Cc1c[nH]c2ccccc12)NC(=O)[C@H](Cc1cnc[nH]1)NC(=O)[C@@H]1CCC(=O)N1)C(=O)N[C@@H](CCCNC(=N)N)C(=O)N1CCC[C@H]1C(=O)NCC(N)=O [Gonadorelin (acetate)] (compound 10 µM),0.57
3,Clc1ccc(Cn2c(CN3CCCC3)nc3ccccc32)cc1 [Clemizole (hydrochloride)] (compound 10 µM),0.26
4,CN(C)CCOC(C)(c1ccccc1)c1ccccn1 (configuration not stated) [Doxylamine (succinate)] (compound 10 µM),-0.64
5,Cn1c(=O)c2nc[nH]c2n(C)c1=O [Theophylline] (compound 10 µM),0.16
6,Cc1cc2c(cc1Cl)N(C(=O)Nc1ccc(Oc3cccnc3C)nc1)CC2 (compound 10 µM),-5.09
7,CN1CCC[C@@H]1CCO[C@](C)(c1ccccc1)c1ccc(Cl)cc1 [Clemastine (fumarate)] (compound 10 µM),-3.01
8,CC(C)(C)NCC(O)c1ccc(O)c(CO)c1 (configuration not stated) [Salbutamol (hemisulfate)] (compound 10 µM),1.46
9,CCc1c(C(=O)NCCc2ccc(N3CCCCC3)cc2)[nH]c2ccc(Cl)cc12 (compound 10 µM),-0.3
10,CN1CCN2c3ccccc3Cc3ccccc3C2C1 (configuration not stated) [Mianserin (hydrochloride)] (compound 10 µM),-0.76
11,CC(=O)[C@H]1CC[C@H]2[C@@H]3CC=C4C[C@@H](O)CC[C@]4(C)[C@H]3CC[C@]12C [Pregnenolone] (compound 10 µM),1.58
12,Nc1nc(CC(=O)Nc2ccc(CCNC[C@H](O)c3ccccc3)cc2)cs1 [Mirabegron] (compound 10 µM),1.75
13,CCCCCCCCOc1ccccc1C(=O)Nc1ccc(C(=O)OCC[N+](C)(CC)CC)cc1 [Otilonium (bromide)] (compound 10 µM),2.8
14,CCCCC(=O)N(Cc1ccc(-c2ccccc2-c2nnn[nH]2)cc1)[C@H](C(=O)O)C(C)C [Valsartan] (compound 10 µM),0.5
15,CCCN[C@@H]1CCc2nc(N)sc2C1 [Dexpramipexole (dihydrochloride)] (compound 10 µM),0.15
16,O=C(O)Cn1c2c(c3cc(F)ccc31)CN(C(=O)c1cccc3ccccc13)CC2 [Setipiprant] (compound 10 µM),0.74
17,CCCCc1nc(C)c(CC(=S)N(C)C)c(=O)n1Cc1ccc(-c2ccccc2-c2nnn[nH]2)cc1 [Fimasartan] (compound 10 µM),1.66
18,COc1cc2nc(N3CCN(C(=O)c4ccco4)CC3)nc(N)c2cc1OC [Prazosin (hydrochloride)] (compound 10 µM),0.54
19,O=c1n(CCCN2CCN(c3cccc(Cl)c3)CC2)nc2ccccn12 [Trazodone (hydrochloride)] (compound 10 µM),0.08
20,CC(C)(O)c1ccccc1CC[C@@H](SCC1(CC(=O)O)CC1)c1cccc(/C=C/c2ccc3ccc(Cl)cc3n2)c1 [Montelukast (sodium)] (compound 10 µM),0.97

row,Compound,phospho-S6 immunofluorescence (z-score)
1,CCNC(=O)[C@H]1O[C@@H](n2cnc3c(N)nc(NCCc4ccc(CCC(=O)O)cc4)nc32)[C@H](O)[C@@H]1O (compound 10 µM),1.28
2,CC(C)N(CCCCOCC(=O)NS(C)(=O)=O)c1cnc(-c2ccccc2)c(-c2ccccc2)n1 (compound 10 µM),0.26
3,N=C(N)NCCCCN [Agmatine (sulfate)] (compound 10 µM),-0.16
4,CC(ONC(=O)c1cc(C(F)(F)F)cc(C(F)(F)F)c1)C(=O)Nc1ccc(Cl)cc1 (configuration not stated) (compound 10 µM),-1.73
5,OCC1OC(n2cnc3c(NCCc4ccccc4)ncnc32)C(O)C1O (configuration not stated) [N6-(2-Phenylethyl)adenosine] (compound 10 µM),1.11
6,OCc1ccc(-c2nn(Cc3ccccc3)c3ccccc23)o1 [Lificiguat] (compound 10 µM),2.82
7,CC#C[C@]1(O)CC[C@H]2[C@@H]3CCC4=CC(=O)CCC4=C3[C@@H](c3ccc(N(C)C)cc3)C[C@@]21C [Mifepristone] (compound 10 µM),1.14
8,Cc1ccccc1C(=O)Nc1ccc(C(=O)N2CCCC(O)c3cc(Cl)ccc32)c(C)c1 (configuration not stated) [Tolvaptan] (compound 10 µM),-1.6
9,COc1cc2nc(N(C)CCCNC(=O)C3CCCO3)nc(N)c2cc1OC (configuration not stated) [Alfuzosin] (compound 10 µM),0.71
10,"Cc1ccc(OCC(O)C(C)NC(C)C)c2c1CCC2 (configuration not stated) [ICI 118,551 (hydrochloride)] (compound 10 µM)",-1.56
11,O=C1CCC(c2ccccc2)(C2CCN(Cc3ccccc3)CC2)C(=O)N1 (configuration not stated) [Benzetimide (hydrochloride)] (compound 10 µM),-0.15
12,CCC(=O)NC[C@@H]1C[C@H]1c1cccc2c1CCO2 [Tasimelteon] (compound 10 µM),-0.25
13,N=C(N)NCCC[C@H](NC(=O)[C@H](Cc1ccccc1)NC(=O)[C@@H]1CCCN1C(=O)[C@H](CO)NC(=O)[C@H](Cc1ccccc1)NC(=O)CNC(=O)[C@@H]1CCCN1C(=O)[C@@H]1CCCN1C(=O)[C@@H](N)CCCNC(=N)N)C(=O)O [Bradykinin] (compound 10 µM),0.5
14,CCc1cc(/C(C)=N/OCc2ccc(C3CCCCC3)c(C(F)(F)F)c2)ccc1CN1CC(C(=O)O)C1 [Siponimod] (compound 10 µM),0.38
15,OC[C@H]1O[C@@H](n2cnc3c(N[C@@H]4CCc5ccccc54)ncnc32)[C@H](O)[C@@H]1O (compound 10 µM),0.89
16,CCNC1(C(N)=O)CCN(c2ncnc3c2nc(-c2ccccc2Cl)n3-c2ccc(Cl)cc2)CC1 [Otenabant] (compound 10 µM),-2.03
17,Cc1cc(OCCCS(C)(=O)=O)cc(C)c1-c1cccc(COc2ccc3c(c2)OC[C@H]3CC(=O)O)c1 (compound 10 µM),0.1
18,Cc1noc(NS(=O)(=O)c2ccc(N)cc2)c1C [Sulfisoxazole] (compound 10 µM),-0.03
19,O=c1ccccn1CC1(O)CCN(Cc2ccccc2)CC1 (compound 10 µM),-0.19
